Data on 21 molecules can be found in PubChem BioAssay (NCI).

This is part of a sample that, as a whole, favours compounds with a hit. Of some 79,000 tested, about 15% had one in any assay. A number with no mark means an inactive call. The source made the active and inactive calls. Cut-off read from the data, not from the text of the source: active = growth inhibition above about 70%; inactive = the rest.

The nature of assay [1]: NCI Yeast Anticancer Drug Screen. Data for the rad50 strain (AID 155).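 Note: 0% = growth of vehicle-only cultures of the same strain.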 The note with it: S. cerevisiae rad50 strain growth inhibition; at 50.0 µM; active compounds read high. Put shortly: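 Genetically altered yeast (DNA repair pathway); compound treatment; growth inhibition vs vehicle ctrl.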
Assay [2] can be described thus: NCI Yeast Anticancer Drug Screen. Data for the mec2-1 strain (AID 157). The note with it: S. cerevisiae mec2-1 strain, at 50.0 µM, active compounds read high. Put shortly: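 Cells of the genetically defined mec2-1 yeast strain are incubated with test compound. Inhibition of growth is calculated against vehicle-treated controls.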
Assay [3] in a line: NCI Yeast Anticancer Drug Screen. Data for the sgs1 mgt1 strain (AID 161).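 Note: 0% = growth of cultures given vehicle only.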 The note with it: S. cerevisiae sgs1 mgt1 strain, at 50.0 µM, active compounds read high. The procedure, abridged:
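Read-out: growth inhibition vs vehicle controls. Cells: mutant yeast strain deficient in DNA damage repair.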

Assay [4] can be described thus: NCI Yeast Anticancer Drug Screen. Data for the cln2 rad14 strain (AID 165).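 Note: 0% = growth equal to vehicle treated cultures.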 The note with it: S. cerevisiae cln2 rad14 strain, at 50.0 µM, active compounds read high. The procedure, abridged: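 The screen exposed genetically defined yeast (cln2 rad14) to test compounds and scored growth inhibition relative to vehicle-treated controls.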
Assay [5] can be described thus: NCI Yeast Anticancer Drug Screen. Data for the bub3 strain (AID 167). The note with it: S. cerevisiae bub3 mutant strain, at 50.0 µM, active compounds read high. Put shortly: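 Yeast carrying a defined mutation is treated with each compound, and growth is compared with that of vehicle-exposed cells to give inhibition.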
Assay [6] in a line: NCI Yeast Anticancer Drug Screen. Data for the mlh1 rad18 strain (AID 175). The note with it: S. cerevisiae mlh1 rad18 strain growth inhibition; at 50.0 µM; active compounds read high. Put shortly:
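Compound-treated yeast growth, normalised to vehicle controls. Strain bears defined DNA repair mutations.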

As for `Cc1ccc(S(=O)(=O)/C(C#N)=C/NC(=S)Nc2ccc(C)cc2C)cc1`, the growth inhibition was -53.7% in assay [1]; -26.9% in assay [2]; -30.8% in assay [3]; -41.4% in assay [4]; -40.5% in assay [5]; -41.4% in assay [6].

`CCOC(=O)c1c[nH]c(=S)[nH]c1=O`: the growth inhibition in assay [1] was 9.25%; in assay [2], -8.4%; in assay [3], 18.7%; in assay [4], -15.1%; in assay [5], -1.2%; in assay [6], -10.8%.

On to `COC(=O)c1cc(-c2ccccc2)nc2c(Cl)cc(Cl)cc12`, for which the growth inhibition in assay [1] is -4.4%; in assay [2], -12.1%; in assay [3], -5.55%; in assay [4], -28.6%; in assay [5] it was 11.7%; in assay [6], -14.4%.

As for `O=c1[nH]nnc2ccccc12`, the growth inhibition in assay [1] was 2.85%; in assay [2], 4.8%; in assay [3] it was 1.85%; in assay [4] it was 4.55%; in assay [5], 17.9%; in assay [6], -0.55%.

As to `Cc1ccccc1C(OCCN(C)C)c1ccccc1` (stereo unspecified), the growth inhibition in assay [1] was -46.2%; in assay [2], -44.8%; in assay [3], -44%; in assay [4], -6.65%; in assay [5] it was -39%; in assay [6] it was -28.1%.

Take `CCCCCCCCCCCCCCCCCC(=O)OCC1OC(OC)C(NC(=O)N(CCCl)N=O)C(O)C1O` (stereo unspecified): the growth inhibition is 16.3% in assay [1]; -6.85% in assay [2]; -4.8% in assay [3]; 13.7% in assay [4]; 21.4% in assay [5]; 9.15% in assay [6].

As to `O=C(Nc1ccc(Cl)cc1)/C(Cc1cccc[n+]1[O-])=N\Nc1ccc([N+](=O)[O-])cc1[N+](=O)[O-]`, the growth inhibition was -19.4% in assay [1]; -17% in assay [2]; -6.2% in assay [3]; -7.15% in assay [4]; -26.6% in assay [5]; -20.2% in assay [6].

Regarding `CC(NC(=O)OC(C)(C)C)C(=O)NC(Cc1ccccc1)C(=O)NCC(=O)ON=C1CCCC1` (stereo unspecified), the growth inhibition in assay [1] was 37.1%; in assay [2] it was 4.1%; in assay [3] it was 32.6%; in assay [4], 7.3%; in assay [5], 1.9%; in assay [6], 23.6%.

In the case of `O=C(O)c1cccc(CO)c1O`, the growth inhibition in assay [1] is 3.25%; in assay [2] it was -10.5%; in assay [3], -12.7%; in assay [4], -17.4%; in assay [5] it was 6.75%; in assay [6] it was 4.4%.

As for `Cc1nc(C)c(N2CCN(C#N)CC2)c(=O)[nH]1`, the growth inhibition in assay [1] is -52.6%; in assay [2], -23.6%; in assay [3], -29.1%; in assay [4], 0.35%; in assay [5], -11.7%; in assay [6], -40.2%.

For `Cc1cc(C)nc(Sc2c([N+](=O)[O-])ncn2C)n1`, the growth inhibition in assay [1] was 4.1%; in assay [2], -17.3%; in assay [3], -20.9%; in assay [4] it was 4.65%; in assay [5], 12.6%; in assay [6], -10.3%.

`CN1CCC(CO)CC1`: the growth inhibition in assay [1] was -12.8%; in assay [2] it was -2.7%; in assay [3], -2.65%; in assay [4], 9.05%; in assay [5], 11.8%; in assay [6] it was -8.4%.

With `O=C(/C=C/c1ccc(O)c(O)c1)c1ccc(O)c(O)c1O`, the growth inhibition is 14.3% in assay [1]; -5.15% in assay [2]; 4.45% in assay [3]; -57.9% in assay [4]; 8.55% in assay [5]; 19.5% in assay [6].

As to `COc1ccc(Cc2c(O)ccc3ccccc23)cc1`, the growth inhibition is 98.6% (active) in assay [1]; 99.4% (active) in assay [2]; 99% (active) in assay [3]; 95.8% (active) in assay [4]; 98.3% (active) in assay [5]; 99.2% (active) in assay [6].

In the case of `Cc1ccc(SCc2cn(C3OC(CO)C(O)C3O)c(=O)[nH]c2=O)cc1` (stereo unspecified), the growth inhibition in assay [1] is 25.3%; in assay [2], 20.4%; in assay [3], 12.9%; in assay [4], 22.6%; in assay [5] it was -1.4%; in assay [6], 12.2%.

On to `C(#Cc1c2ccccc2c(C#Cc2ccccc2)c2c(-c3ccccc3)cccc12)c1ccccc1`, for which the growth inhibition was -11.1% in assay [1]; 13.1% in assay [2]; -3.5% in assay [3]; 4.05% in assay [4]; 45.6% in assay [5]; 24.5% in assay [6].

Regarding `O=C1CCC2CCC1C2` (stereo unspecified), the growth inhibition was 10.1% in assay [1]; -16.6% in assay [2]; -41.3% in assay [3]; 15.8% in assay [4]; -36.7% in assay [5]; -28.3% in assay [6].

As to `Oc1c(Br)cc(Br)cc1/C=N/N=C/c1cc(Br)cc(Br)c1O`, the growth inhibition in assay [1] was -6.7%; in assay [2] it was -20%; in assay [3], -15.9%; in assay [4], 0.2%; in assay [5] it was -8.5%; in assay [6], 7.5%.

For the molecule `COCOc1ccc(-c2ccc(O)cc2)cc1`, the growth inhibition in assay [1] was 10.8%; in assay [2] it was 9.95%; in assay [3], 0%; in assay [4] it was -47.2%; in assay [5] it was 18.9%; in assay [6], 5.15%.

`CC(Cc1ccccc1)NN` (stereo unspecified): the growth inhibition is 14.8% in assay [1]; 9.55% in assay [2]; 16.5% in assay [3]; 5.65% in assay [4]; 10.4% in assay [5]; 9.4% in assay [6].

For the molecule `CCc1nc2c([nH]1)c(=O)n(C)c(=O)n2C`, the growth inhibition in assay [1] was 35%; in assay [2], -4.6%; in assay [3], 11.6%; in assay [4], 16.5%; in assay [5], -20.6%; in assay [6], 20.4%.
